Consider 37 molecules from PubChem BioAssay (NCI).

Each structure is given as a SMILES string. This is part of a sample that, as a whole, favours compounds with a hit. Of some 83,000 tested, about 20% had one in any assay.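 Note: values are percent growth. 100 is the growth of untreated cells, values between 100 and 0 indicate rising inhibition; between -100 and 0 indicates cell death.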 Active and inactive are the calls of the source. How the source made its calls: active means growth percent below 10; inactive means the rest.

For one experiment, the system named is BT-549 breast. Kind of experiment: NCI-60 one-dose screen, 48 h (100 = growth as untreated, 0 = no growth, -100 = all killed). Particulars: 10 µM.
As for `COc1cc(-c2nc3cc(Cl)c(Cl)cc3[nH]2)ccc1OCC(=O)NN`, the growth is 95% (inactive).
Same read-out and setting: next, `CC1(C)Cc2c(cn(Cc3ccccc3)c2-c2ccccc2)-c2oncc21`: 108% (inactive); `CCOc1ccc(-n2cc(-c3ccc(N(C)C)cc3)[n+]3c2CCCCC3)cc1`: -1.7% (active); `O=C(COCc1c(-c2ccccc2)no[n+]1[O-])Nc1nc(-c2ccc(Cl)cc2)cs1`: 102% (inactive).
On the same count and under the same terms, in the case of `CCN(Cc1ccccc1)C1CCN(Cc2cc(Br)ccc2O)CC1` it was 80.6% (inactive); in that of `COCc1cc2c(cc1Br)OCO2`, 105% (inactive); in that of `COc1cc(/C=C/C(=O)c2cc(-c3ccc(C(F)(F)F)cc3)ccc2O)cc(OC)c1OC`, 73.2% (inactive).
Same read-out and setting: next, `Cc1cc(C#Cc2ccccc2)ccc1-n1c(/C=C/c2cc(O)ccc2O)nc2ccccc2c1=O`: -11.1% (active); `COc1cc(-c2nc3ccc(C)cc3[nH]2)ccc1OCC(=O)N=Nc1c(O)[nH]c2ccccc12`: 18.9% (inactive).
In the case of `COc1cc(-c2nc(-c3nnc(-c4cccnc4)o3)c3ccccn23)cc(OC)c1OC`, the growth is 97.7% (inactive).
Same read-out and setting: in the case of `COc1cccc(C2(C)Nc3ccccc3-c3nc4ccccc4n32)c1` (centres undefined) it was 108% (inactive); in that of `COc1cc(CSc2nc3ccc(Cl)cc3c(=O)n2Cc2ccccc2)cc(OC)c1OC`, 21.7% (inactive); in that of `CC(C)c1[nH]nc2c(NCc3ccc(-c4ccccn4)cc3)nc(SCCN(C)C)nc12`, -43.1% (active).
With `OC(CNC1CCCC1)Cn1c2ccccc2c2ccccc21` (centres undefined), the growth was 53.8% (inactive).
As for `O=c1cc(CSc2nnc(-c3ccccc3)n2-c2ccc(F)cc2)c2ccc3ccccc3c2o1`, the growth is 102% (inactive).
Still for that read-out and setting: next, `CC[C@@]1(C(N)=O)CC2C=CC1C2` (some centres undefined): 104% (inactive); `CCCCOCC(=O)NC(NP(=O)(N(C)C)N(C)C)C(Cl)(Cl)Cl` (centres undefined): 117% (inactive).
The same measure, in the same setting: next, `COc1ccccc1S(=O)(=O)Nc1ccc2c(c1)CN(C)C(=O)N2`: 101% (inactive).
Same read-out and setting: next, `O=C1CC(c2cccc(-c3cccnc3)c2)=Nc2ccc(Br)cc2N1`: -3.46% (active).
In the case of `N#Cc1c2c([nH]c(=O)c1C(N)=O)CCCCC2`, the growth was 100% (inactive).
The same measure, in the same setting: next, `CCOC(=O)C(CCC1=NC(C)(C)CC(C)O1)C(=O)OCC` (centres undefined): 88.9% (inactive); `COc1cc(Nc2ccnc(N3CCN(c4ccnc5cc(Cl)ccc45)CC3)n2)cc(OC)c1`: -4.01% (active); `CS(=O)(=O)Nc1ccc(OCc2nnc(-c3ccc(Cl)cc3)o2)c(F)c1`: 89.4% (inactive).
The same measure, in the same setting: in the case of `COc1cc(C2CC(=O)Nc3c2c(C)nn3-c2nc3ccccc3[nH]2)cc(OC)c1O` (centres undefined) it was 46.2% (inactive); in that of `CCCCCCN=C(N)CCCCCCCCCCC(N)=NCCCCCC`, 39.4% (inactive).
Same read-out and setting: next, `COc1ccc(-c2ccc(-c3ccc(C(=N)N)c(F)c3)s2)cc1`: -91.7% (active); `Oc1ccccc1-c1nnc(Cn2c(Cc3cccc4ccccc34)nc3ccccc32)o1`: 101% (inactive); `FC(F)(F)c1ccc(-c2nc(-c3nc4cc(Cl)c(Cl)cc4[nH]3)c3ccccn23)cc1`: 88.2% (inactive).
With `CC(=O)Nc1ccc(Sc2ccc(NC(C)=O)cc2)cc1`, the growth was 95.5% (inactive).
Still for that read-out and setting: in the case of `CNC(=O)c1cc(Oc2ccc(NC(=O)Nc3ccc(Cl)c(OC(C)C)c3)c(F)c2)ccn1` it was 75.1% (inactive); in that of `c1ccc(OCCC[P+](c2ccccc2)(c2ccccc2)c2ccccc2)cc1`, 11% (inactive); in that of `CN(C)c1ccc2c(c1)OC(N)=C(C#N)C2c1ccc2c(c1)CCCN2C` (centres undefined), 49.4% (inactive).
On the same count and under the same terms, in the case of `CCOC(=O)Nc1ccc2c(c1)C(=O)N(CCOC)c1ccccc1O2` it was 52.8% (inactive); in that of `COc1cccc2c1O/C(=C\c1ncc([N+](=O)[O-])n1C)C2=O`, -63.6% (active).
In the case of `O=C1/C(=C/c2ccc(O)cc2O)N=C2SCCCN12`, the growth was 96.9% (inactive).
The same measure, in the same setting: in the case of `O=S(=O)(NC1c2ccccc2Oc2ccccc21)c1cc(Cl)ccc1Cl` it was 91.1% (inactive); in that of `CCCCN(CCCC)c1ccc(C(=NC(C)CCCN(CC)CC)c2ccc(N(C)C)cc2)cc1` (centres undefined), -27.2% (active).

Another experiment relates to MDA-MB-435 melanoma. Described as above. The conditions noted are these: 10 µM.
Consider `COc1cc(-c2nc3cc(Cl)c(Cl)cc3[nH]2)ccc1OCC(=O)NN`, for which the growth was 63.6% (inactive).
On the same count and under the same terms, in the case of `CC1(C)Cc2c(cn(Cc3ccccc3)c2-c2ccccc2)-c2oncc21` it was 92.8% (inactive).
On the same count and under the same terms, in the case of `CCOc1ccc(-n2cc(-c3ccc(N(C)C)cc3)[n+]3c2CCCCC3)cc1` it was 15.1% (inactive); in that of `O=C(COCc1c(-c2ccccc2)no[n+]1[O-])Nc1nc(-c2ccc(Cl)cc2)cs1`, 111% (inactive).
Same read-out and setting: next, `CCN(Cc1ccccc1)C1CCN(Cc2cc(Br)ccc2O)CC1`: 52.1% (inactive).
In the case of `COCc1cc2c(cc1Br)OCO2`, the growth is 108% (inactive).
Regarding `COc1cc(/C=C/C(=O)c2cc(-c3ccc(C(F)(F)F)cc3)ccc2O)cc(OC)c1OC`, the growth is 48.4% (inactive).
The same measure, in the same setting: next, `Cc1cc(C#Cc2ccccc2)ccc1-n1c(/C=C/c2cc(O)ccc2O)nc2ccccc2c1=O`: -56.3% (active); `COc1cc(-c2nc3ccc(C)cc3[nH]2)ccc1OCC(=O)N=Nc1c(O)[nH]c2ccccc12`: -52.6% (active).
Same read-out and setting: next, `COc1cc(-c2nc(-c3nnc(-c4cccnc4)o3)c3ccccn23)cc(OC)c1OC`: 99.2% (inactive); `COc1cccc(C2(C)Nc3ccccc3-c3nc4ccccc4n32)c1` (centres undefined): 104% (inactive).
Still for that read-out and setting: in the case of `COc1cc(CSc2nc3ccc(Cl)cc3c(=O)n2Cc2ccccc2)cc(OC)c1OC` it was 1.84% (active); in that of `CC(C)c1[nH]nc2c(NCc3ccc(-c4ccccn4)cc3)nc(SCCN(C)C)nc12`, 0.81% (active).
Regarding `OC(CNC1CCCC1)Cn1c2ccccc2c2ccccc21` (centres undefined), the growth was -2.91% (active).
Take `O=c1cc(CSc2nnc(-c3ccccc3)n2-c2ccc(F)cc2)c2ccc3ccccc3c2o1`: the growth is 112% (inactive).
The same measure, in the same setting: next, `CC[C@@]1(C(N)=O)CC2C=CC1C2` (some centres undefined): 106% (inactive); `CCCCOCC(=O)NC(NP(=O)(N(C)C)N(C)C)C(Cl)(Cl)Cl` (centres undefined): 102% (inactive); `COc1ccccc1S(=O)(=O)Nc1ccc2c(c1)CN(C)C(=O)N2`: 34.2% (inactive).
On the same count and under the same terms, next, `O=C1CC(c2cccc(-c3cccnc3)c2)=Nc2ccc(Br)cc2N1`: 43.5% (inactive); `N#Cc1c2c([nH]c(=O)c1C(N)=O)CCCCC2`: 108% (inactive); `CCOC(=O)C(CCC1=NC(C)(C)CC(C)O1)C(=O)OCC` (centres undefined): 104% (inactive).
As for `COc1cc(Nc2ccnc(N3CCN(c4ccnc5cc(Cl)ccc45)CC3)n2)cc(OC)c1`, the growth was 1.35% (active).
On the same count and under the same terms, in the case of `CS(=O)(=O)Nc1ccc(OCc2nnc(-c3ccc(Cl)cc3)o2)c(F)c1` it was 104% (inactive).
On the same count and under the same terms, next, `COc1cc(C2CC(=O)Nc3c2c(C)nn3-c2nc3ccccc3[nH]2)cc(OC)c1O` (centres undefined): 23% (inactive).
On the same count and under the same terms, next, `CCCCCCN=C(N)CCCCCCCCCCC(N)=NCCCCCC`: 38.9% (inactive); `COc1ccc(-c2ccc(-c3ccc(C(=N)N)c(F)c3)s2)cc1`: -79.5% (active); `Oc1ccccc1-c1nnc(Cn2c(Cc3cccc4ccccc34)nc3ccccc32)o1`: 111% (inactive).
For `FC(F)(F)c1ccc(-c2nc(-c3nc4cc(Cl)c(Cl)cc4[nH]3)c3ccccn23)cc1`, the growth is 73.4% (inactive).
The same measure, in the same setting: in the case of `CC(=O)Nc1ccc(Sc2ccc(NC(C)=O)cc2)cc1` it was 104% (inactive); in that of `CNC(=O)c1cc(Oc2ccc(NC(=O)Nc3ccc(Cl)c(OC(C)C)c3)c(F)c2)ccn1`, 43.2% (inactive).
The same measure, in the same setting: in the case of `c1ccc(OCCC[P+](c2ccccc2)(c2ccccc2)c2ccccc2)cc1` it was 0.653% (active).
The same measure, in the same setting: next, `CN(C)c1ccc2c(c1)OC(N)=C(C#N)C2c1ccc2c(c1)CCCN2C` (centres undefined): -5.69% (active); `CCOC(=O)Nc1ccc2c(c1)C(=O)N(CCOC)c1ccccc1O2`: -14.2% (active).
Consider `COc1cccc2c1O/C(=C\c1ncc([N+](=O)[O-])n1C)C2=O`, for which the growth is -62.5% (active).
Same read-out and setting: next, `O=C1/C(=C/c2ccc(O)cc2O)N=C2SCCCN12`: 99.2% (inactive).
Still for that read-out and setting: in the case of `O=S(=O)(NC1c2ccccc2Oc2ccccc21)c1cc(Cl)ccc1Cl` it was 105% (inactive).
On the same count and under the same terms, in the case of `CCCCN(CCCC)c1ccc(C(=NC(C)CCCN(CC)CC)c2ccc(N(C)C)cc2)cc1` (centres undefined) it was -87.5% (active).
